{
  "source": "ChEMBL document CHEMBL3988442",
  "about": "“University of Dundee, Small-Polar-MMV Screening Library” (2021)",
  "note": "In all, about 48,000 compounds went through this assay and about 13,000 (27%) showed an effect of 50% or more. This is one part of the list.",
  "data": [
    {"system": "Wolbachia pipientis", "assay": "Anti-Wolbachia Cell-Based Screen", "type": "functional", "set-up": "scale not given: in the data most compounds retested in dose-response had high values", "conditions": "5 µM", "units": {"Percent Effect": "%"}, "values": [
      {"compound": "O=C(NCC(F)(F)F)C1CCC(=O)N(C2CCCC2)C1", "note": "(stereo not drawn)", "Percent Effect": 11.17},
      {"compound": "Cc1ccoc1C(=O)N1CCCC2(CCCN2S(C)(=O)=O)C1", "note": "(stereo not drawn)", "Percent Effect": -9.811},
      {"compound": "CC(=O)Nc1nc(C(=O)NCCOc2cccc(C)c2)cs1", "Percent Effect": 7.237},
      {"compound": "O=C(C1CCCC1)N1CCOc2cccc(F)c21", "Percent Effect": 1.761},
      {"compound": "Cc1ccc(CN2CCc3ncnc(-c4cccnc4)c3CC2)o1.O=C(O)C(F)(F)F.O=C(O)C(F)(F)F", "Percent Effect": -3.02},
      {"compound": "Cc1cnc(CN2CCC(N(C)Cc3nnc(C)n3C)C2)cn1", "note": "(stereo not drawn)", "Percent Effect": 0.1518},
      {"compound": "COc1cccc(OCC2CCCN(C(=O)CCCn3cccn3)C2)c1", "note": "(stereo not drawn)", "Percent Effect": -37.97},
      {"compound": "CC(=O)NCC1CCN(Cc2nc(C3CC3)no2)CC1", "Percent Effect": 21.76},
      {"compound": "CCN(CC)C(=O)CNS(=O)(=O)c1cc(Br)ccc1F", "Percent Effect": 7.808},
      {"compound": "CC1CN(C)CCN1C(=O)c1cnn(-c2ccc(Cl)cc2)c1", "note": "(stereo not drawn)", "Percent Effect": 3.844},
      {"compound": "Cl.c1cc(CNCc2ccc(Cn3cncn3)cc2)c2c(c1)OCCO2", "Percent Effect": 98.52},
      {"compound": "COC1CCN(C(=O)Cn2ccc3ccccc32)CC1", "Percent Effect": 0.3613},
      {"compound": "O=C(Cc1ccccc1Cl)N1CCCC(n2cncn2)C1", "note": "(stereo not drawn)", "Percent Effect": -8.361},
      {"compound": "CCc1cccc(CC(=O)NC2CCN(C(=O)NC(C)(C)C)CC2)c1", "Percent Effect": -13.61},
      {"compound": "CC(CS(C)(=O)=O)NCc1cc(Cl)ccc1F", "note": "(stereo not drawn)", "Percent Effect": 6.588},
      {"compound": "COCc1ccccc1C(=O)N1CCC(CNC(=O)OC(C)(C)C)C1", "note": "(stereo not drawn)", "Percent Effect": -8.221},
      {"compound": "CN1CCN(C2CCN(CCCOc3ccc(F)cc3)CC2)C1=O", "Percent Effect": 81.83},
      {"compound": "CC(C)(CNC(=O)c1ccc(Cl)o1)NC(=O)OC(C)(C)C", "Percent Effect": -6.326},
      {"compound": "Cc1cc(C(F)(F)F)cc(=O)n1Cc1nc(C(C)C)no1", "Percent Effect": 99.71},
      {"compound": "O=C(O)C(F)(F)F.O=C([C@H]1CC[C@@H]2[C@@H](CCN2C2CCCCC2)O1)N1CCOCC1", "Percent Effect": 120.9},
      {"compound": "COCC(=O)Nc1ccc(-c2noc([C@@H]3CCCN3CC(C)C)n2)cn1", "Percent Effect": 49.09},
      {"compound": "NC(=O)CSc1ccccc1NC(=O)CC1C=CCC1", "note": "(stereo not drawn)", "Percent Effect": 119.4},
      {"compound": "CCNC(=O)NC(=O)CNC(C)(CC)c1nccs1", "note": "(stereo not drawn)", "Percent Effect": 7.409},
      {"compound": "O=C(Nc1ccccc1N1CCOC1=O)N1CCSCC1", "Percent Effect": -8.317},
      {"compound": "CN(CC(F)(F)F)C(=O)CNC(=O)N1CCCC(N(C)C)C1", "note": "(stereo not drawn)", "Percent Effect": 95.13},
      {"compound": "CCS(=O)(=O)NC(C(=O)NC)c1ccc(F)c(F)c1", "note": "(stereo not drawn)", "Percent Effect": -1.609},
      {"compound": "Cc1cn(Cc2nc(CC(C)C)nn2-c2ccccn2)c(=O)[nH]c1=O", "Percent Effect": 5.875},
      {"compound": "NC(=O)c1cnc(NC2CCN(c3ccccn3)CC2)c(Cl)c1", "Percent Effect": -2.297},
      {"compound": "Cc1cc(NCc2cc3n(n2)CCCN(S(C)(=O)=O)C3)ncn1", "Percent Effect": -6.593},
      {"compound": "COCCN1CCN(CC(=O)NC2(C#N)CCCC2)CC1", "Percent Effect": 5.801},
      {"compound": "CC(C)n1ncc2c1NC(=O)CC21C(=O)Nc2c(Cl)cccc21", "note": "(stereo not drawn)", "Percent Effect": -6.68},
      {"compound": "Cc1ccc(CN2CC[C@@H]3[C@@H](CO[C@H]3CN3CCN(C)CC3)C2)s1.O=C(O)C(F)(F)F.O=C(O)C(F)(F)F.O=C(O)C(F)(F)F", "Percent Effect": 97.55},
      {"compound": "Cc1cc(C(=O)N[C@@H]2CCNC[C@H]2O)ccc1Cl", "Percent Effect": -15.13},
      {"compound": "CC(C)C(C)NC(=O)Nc1cccn(C)c1=O", "note": "(stereo not drawn)", "Percent Effect": 14.72},
      {"compound": "COC(=O)c1ccc(Cn2cccc(C(F)(F)F)c2=O)s1", "Percent Effect": -1.829},
      {"compound": "CN(C)C(=O)c1ccc2c(c1)N(C)C(CC(=O)NCCOCCO)CO2", "note": "(stereo not drawn)", "Percent Effect": 24},
      {"compound": "O=C(N1CCC(OCc2ccccn2)CC1)C1(c2ccc(F)cc2)CC1", "Percent Effect": -10.1},
      {"compound": "Cc1nn(C)c2nc(N3CCN(Cc4nccn4C)CC3)sc12", "Percent Effect": 103.8},
      {"compound": "CC1CN(C)CCN1C(=O)c1cccn1Cc1cccnc1", "note": "(stereo not drawn)", "Percent Effect": 1.342},
      {"compound": "COCCc1noc(-c2cn(CCc3ccccc3)nn2)n1", "Percent Effect": -16.95},
      {"compound": "CCNc1ncc(C(=O)N2CCOC(CCCc3ccccc3)C2)cn1", "note": "(stereo not drawn)", "Percent Effect": 15.39},
      {"compound": "NC(=O)c1cnn2c(C3CCN(CCO)CC3)ccnc12", "Percent Effect": 128.9},
      {"compound": "CN1CCC(N[C@@H]2CO[C@H](CNC(=O)C3CCCC3)[C@H]2O)CC1", "Percent Effect": -10.26},
      {"compound": "Cc1ccc(CN2CCN(Cc3ccncc3)[C@@H]3CS(=O)(=O)C[C@@H]32)cc1", "Percent Effect": 9.085},
      {"compound": "CN1C(=O)CC2(CCN(Cc3cnn(C)c3)CC2)c2ccccc21", "Percent Effect": 0.9694},
      {"compound": "CC[C@@H](CO)NC(=O)c1coc(COc2ccc(OC)cc2)n1", "Percent Effect": -6.129},
      {"compound": "Cc1ncsc1C(=O)N1CCC(c2ccc3c(NC(C)C)n[nH]c3n2)C1", "note": "(stereo not drawn)", "Percent Effect": 170.9},
      {"compound": "Cc1cc(C(=O)NCc2cccs2)c2c(C3CCCN3)noc2n1", "note": "(stereo not drawn)", "Percent Effect": 99.02},
      {"compound": "CC(NCc1ccncc1)c1cc2c(cc1Br)OCCO2", "note": "(stereo not drawn)", "Percent Effect": -11.71},
      {"compound": "CC(C)c1ocnc1C(=O)NC(c1nnc2n1CCNCC2)C(C)C", "note": "(stereo not drawn)", "Percent Effect": 15.04},
      {"compound": "CC(CNC(=O)N1CCSCC1)Cc1cccs1", "note": "(stereo not drawn)", "Percent Effect": 19.49},
      {"compound": "C=C(C)COc1cccc(CNCCc2nc(N)cc(O)n2)c1", "Percent Effect": 6.733},
      {"compound": "CCCS(=O)(=O)NCc1cccnc1Oc1ccc(C)c(F)c1F", "Percent Effect": -1.189},
      {"compound": "CCOc1ccccc1OCCN(C)Cc1nccn1C", "Percent Effect": 8.395},
      {"compound": "CN(CCCc1nccn1C)C(=O)C1COc2ccccc2C1", "note": "(stereo not drawn)", "Percent Effect": -14.96},
      {"compound": "CC(C)CCN1CCN(c2ncnc3nc(N)ccc23)CC1", "Percent Effect": 6.537},
      {"compound": "COC(=O)[C@@H]1CN(S(=O)(=O)c2ccccc2)CCN1S(C)(=O)=O", "Percent Effect": -4.195},
      {"compound": "C=C(C)COc1ccccc1C(=O)N1CCC(C(=O)NCC)C1", "note": "(stereo not drawn)", "Percent Effect": 83.75},
      {"compound": "CO[C@@H]1CO[C@@]2(CCCN(C(=O)C3CC=CC3)C2)C1", "Percent Effect": 95.67},
      {"compound": "Cc1cccc(CN2CCC(NCC3CNc4cc(C)nn4C3)CC2)c1", "note": "(stereo not drawn)", "Percent Effect": 17.46},
      {"compound": "CC(=O)Nc1ccc(CN2CCc3[nH]cnc3C2c2nccn2C)cc1", "note": "(stereo not drawn)", "Percent Effect": 16.2},
      {"compound": "CN1CCOC2(CCCN(C(=O)C3CCCCC3)C2)C1.O=C(O)C(F)(F)F", "note": "(stereo not drawn)", "Percent Effect": -15.05},
      {"compound": "CC(=O)N1CCO[C@@H]2CN(Cc3cccc(Cl)c3)C[C@@H]2C1.O=C(O)C(F)(F)F", "Percent Effect": 105.7}
    ]}
  ]
}
